Source: PubChem BioAssay
Compounds with a hit are over-represented: about 4.1% of the library has one in this group of screens.
rCAG binder: molecules binding r(CAG) RNA repeats; r(CAG) RNA repeat, TO-PRO-1 dye displacement fluorescence; inhibition, % at 3 µM; 370,000 tested, 1.3% active;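 active means inhibition above the plate cutoff, the mean of all test compounds on that plate plus 3 SD, cut at about 35% in these data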;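 further: higher means more dye released from RNA so lower well fluorescence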
ABHD5 PLIN5 PPI: ABHD5-PLIN5 protein interaction inhibition. inhibition, % at 4 µM. Split G. princeps luciferase complementation, luminescence, 4 h. 360,000 tested, 0.78% active. Q00G26+Q8WTS1. AID 602281;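 active means inhibition above the mean inhibition across every tested compound plus 3 SD, cut at about 22% in these data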
LEDGF integ inh: blocks HIV-1 LEDGF/p75-dependent DNA integration; TR-FRET IN-LEDGF/p75 DNA integration, Eu/Cy5; inhibition, % at 3.7 µM; 370,000 tested, 0.64% active; AID 743269;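 active means inhibition above the screen-wide mean plus 3 SD, cut at about 13% in these data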;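 further: signal is the Cy5 over europium emission ratio at 671 and 618 nm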
MBD2 DNA inh: inhibitors of human MBD2 binding to methylated oligonucleotide; Q9UBB5; TR-FRET; inhibition, % at 4.4 µM; 370,000 tested, 0.31% active; AID 686964; in the data active means inhibition above about 13%
Target sequence (Q9UBB5 whole entry, looked up): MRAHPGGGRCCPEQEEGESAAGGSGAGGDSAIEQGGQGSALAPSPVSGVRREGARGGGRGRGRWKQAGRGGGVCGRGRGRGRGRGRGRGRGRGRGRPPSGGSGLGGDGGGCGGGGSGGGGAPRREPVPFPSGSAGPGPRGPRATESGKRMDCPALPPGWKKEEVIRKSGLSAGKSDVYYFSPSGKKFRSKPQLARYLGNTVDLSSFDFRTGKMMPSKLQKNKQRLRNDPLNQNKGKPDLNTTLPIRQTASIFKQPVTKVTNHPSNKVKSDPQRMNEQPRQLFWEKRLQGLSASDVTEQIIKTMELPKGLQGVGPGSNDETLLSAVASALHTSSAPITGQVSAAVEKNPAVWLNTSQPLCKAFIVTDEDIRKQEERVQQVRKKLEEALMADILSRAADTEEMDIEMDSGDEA
UHRF1 binding: human UHRF1 methylated DNA binding inhibitors; Q96T88; UHRF1 binding to methylated oligo, TR-FRET; inhibition, % at 4.4 µM; 370,000 tested, 0.75% active; in the data active means inhibition above about 21%;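 further: UHRF1 SRA domain binding a hemimethylated CpG hairpin DNA probe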
PRMT1 FP inh: PRMT1 (human) inhibition, primary screen; Q99873; recombinant PRMT1, activity-based probe fluorescence polarization; inhibition, % at 2.79 µM; 370,000 tested, 1.3% active;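 active means inhibition above about 21% made by adding two undisclosed values, limit read from the data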
Large screens that a line does not name were inactive.

Cc1c(O)nc(SC2CC(=O)N(c3ccccc3)C2=O)[nH]c1=O (configuration not stated)	none
Cc1nc2ccc(S(=O)(=O)NCC(=O)NCc3ccccc3Cl)cc2s1	none (no result: ABHD5 PLIN5 PPI)
O=C(CSc1ccc2c(c1)OCCO2)NCc1ccco1	PRMT1 FP inh 21.8
COc1ccc(C=CC(=O)c2ccc([N+](=O)[O-])cc2)cc1	none
CC(C)C[C@H](N)c1nnc(S(=O)(=O)Cc2ccc(F)cc2)o1	ABHD5 PLIN5 PPI 31 (no result: rCAG binder, LEDGF integ inh, MBD2 DNA inh, UHRF1 binding, PRMT1 FP inh)
O=C(/C=C/c1ccco1)NC(=S)Nc1ccccc1	PRMT1 FP inh 23
O=c1c2ccccc2nc(SCc2ccccc2)n1Cc1ccco1	none
CCOc1ccccc1NC(=O)COC(=O)COc1c(Cl)cc(Cl)c2ccc(C)nc12	UHRF1 binding 37
Cc1ccc(N2C(=O)NC3(CCCCC3)C2=O)cc1	UHRF1 binding 23
Cc1c(Cc2ccccc2)c(=O)oc2c(C)c(OCc3nn[nH]n3)ccc12	rCAG binder 59
O=C(C1CCN(c2nc(-c3ccc(Br)cc3)cs2)CC1)N1CCNCC1	none (no result: rCAG binder, ABHD5 PLIN5 PPI)
O=C(O)CCC(=O)c1ccc2c(c1)OCCO2	none
COC(=O)c1ccc(Cn2cnc3c(cnn3-c3ccc(F)cc3)c2=O)o1	none
CC(C)C[C@@H](CNCC(=O)[C@H](Cc1c[nH]c2ccccc12)NC(=O)c1[nH]cnc1C(=O)N[C@@H](C)CN)NC(=O)c1nc[nH]c1C(=O)N[C@@H](Cc1ccccc1)C(=O)O	UHRF1 binding 21
O=C(CCCn1cc([N+](=O)[O-])cn1)NCc1ccccc1	none
Cc1ccc(CNC(=O)C2CCN(S(=O)(=O)c3c(C)noc3/C=C/N(C)C)CC2)cc1	none
O=C(CN1CCN(S(=O)(=O)c2ccccc2)CC1)NC1CC1	none
CN1C(=S)N(c2cccnc2)C(=O)/C1=C\c1ccc(N(C)C)cc1	UHRF1 binding 43
O=C1CCC[C@H]2C[C@H](NCc3ccc(F)cc3)CC[C@]23CCCN13	none (no result: rCAG binder, ABHD5 PLIN5 PPI)
COc1ccc(/C=C/C(=O)NCc2ccccn2)cc1	none
Cc1ccccc1NC1=C/C(=N\S(=O)(=O)c2cccs2)c2ccccc2C1=O	LEDGF integ inh 47
COc1ccccc1NC(=O)CN1CCN(C(=O)c2ccco2)CC1	UHRF1 binding 27
O=C(O)c1cccc(N2C(=O)c3ccc4c5c(ccc(c35)C2=O)C(=O)N(c2cccc(C(=O)O)c2)C4=O)c1	none
CCOc1ccc(CCNC(=O)c2ccc(Oc3ccccc3)cc2)cc1OCC	none (no result: rCAG binder, ABHD5 PLIN5 PPI)
CC(=O)Nc1ccc(NC2=C/C(=N/S(=O)(=O)c3cccs3)c3ccccc3C2=O)cc1	LEDGF integ inh 50
COc1cccc(N2CC(O)=C(c3nc4ccccc4s3)C2=N)c1	UHRF1 binding 23
CCOc1cc(NC(=S)NC)c(OCC)cc1NC(=O)c1ccco1	none
CSc1ncccc1C(=O)Nc1ccc(S(=O)(=O)Nc2nccs2)cc1	none
COc1ccc2c(CC(=O)OCC(=O)Nc3sc4c(c3C#N)CCC(C)C4)coc2c1 (configuration not stated)	UHRF1 binding 41
CC1CC1C(=O)N1CCC(Oc2cccnc2)CC1 (configuration not stated)	none (no result: ABHD5 PLIN5 PPI)
COC(=O)c1ccc(C=NNC(=O)c2cc(-c3ccc(C)c(C)c3)n[nH]2)cc1	none (no result: ABHD5 PLIN5 PPI)
CCCc1nc2ccc(C(=O)OC)cn2c1Cc1ccccc1OC	UHRF1 binding 23 (no result: ABHD5 PLIN5 PPI)
C[C@@H]1[C@@H](O)C[C@@]2(CC(=O)c3ccccc3O2)O[C@H]1c1ccccc1	none (no result: ABHD5 PLIN5 PPI)
F[B-](F)(F)c1cncnc1	none (no result: ABHD5 PLIN5 PPI)
Clc1ccccc1Cc1noc(CN2CCN3CCCC3C2)n1 (configuration not stated)	UHRF1 binding 28.9
COC(=O)[C@]1(CNC(=O)C(C)(C)C)CC(=O)N(Cc2ccc(Cl)cc2)[C@@H]1c1ccc(OC)cc1	UHRF1 binding 45 (no result: ABHD5 PLIN5 PPI)
CC(C)c1ccc(CN2CC(C(=O)Nc3ccccc3)CC2=O)cc1 (configuration not stated)	UHRF1 binding 27
Cc1ccc(NC(=O)CN2C(=O)S/C(=C/c3ccc(-c4cccc(C(=O)O)c4)o3)C2=O)cc1	UHRF1 binding 23
Cc1cc2c(s1)c1cnn(Cc3c(Cl)ccc(C)c3F)c(=O)c1n2C	none (no result: rCAG binder, ABHD5 PLIN5 PPI)
COCc1cc(N2CCN(C(=O)OC(C)(C)C)C[C@H]2C)ccc1N1CCN(Cc2ccccc2)[C@@H](C)C1	none (no result: ABHD5 PLIN5 PPI)
CN(Cc1cn(Cc2ccccc2)nn1)S(=O)(=O)c1ccc(F)cc1Br	none (no result: ABHD5 PLIN5 PPI)
COc1ccc(NC(=S)Nc2ccc(C)c(Cl)c2)cc1OC	none
NS(=O)(=O)c1ccc(OCCCN2CCC(C(O)(c3ccccc3)c3ccccc3)CC2)cc1	none (no result: ABHD5 PLIN5 PPI)
CCOc1ccc2nc(SCC(=O)N(CC(C)C)c3c(N)n(CC(C)C)c(=O)[nH]c3=O)[nH]c2c1	none
Cc1ccc(S(=O)(=O)Nc2cc(-c3ccccc3)nn2C)cc1	none
C#CCOCCOCCOCCNc1nc(N2CCN(C(=O)[C@H](Cc3cc4ccccc4[nH]3)n3cc([C@@H](N)CC(C)C)nn3)CC2)nc(N2CCN(C(=O)[C@H](Cc3cc4ccccc4[nH]3)n3cc([C@@H](N)CC(C)C)nn3)CC2)n1	ABHD5 PLIN5 PPI 51 (no result: rCAG binder, LEDGF integ inh, MBD2 DNA inh, UHRF1 binding, PRMT1 FP inh)
COc1ccc(S(=O)(=O)/N=C2\C=C(Nc3ccc(O)cc3)C(=O)c3ccccc32)cc1	LEDGF integ inh 65
CC(C)CC(C(=O)O)N1C(=O)C2C3c4ccccc4C(c4ccccc43)[C@@H]2C1=O (some centres not stated)	none
CC(C)C[C@@H](CN)NC(=O)c1nc[nH]c1C(=O)N[C@@H](Cc1ccccc1)C(=O)CNC[C@H](C)NC(=O)c1nc[nH]c1C(=O)N[C@@H](CC(C)C)C(=O)O	UHRF1 binding 21
O=C(OCC(=O)N1CCN(C(=O)c2ccco2)CC1)c1cccc(S(=O)(=O)N2CCc3ccccc32)c1	UHRF1 binding 20.8
Cc1ccc(NC(=O)C(=O)NCC2OCCc3ccccc32)cc1 (configuration not stated)	UHRF1 binding 57.3
C[C@@H]1OC(C2CCCCC2)N(C)[C@H]2C[C@H]3c4cc(N5CCOCC5)ccc4CCN3C[C@@H]12 (some centres not stated)	none (no result: ABHD5 PLIN5 PPI)
O=C(O)c1ccc(S(=O)(=O)/N=C2\C=C(Nc3ccccc3F)C(=O)c3ccccc32)cc1	LEDGF integ inh 60
